Results on 40 sequences are retold here after the supplement of paper PMC6555819.

In this test the test system is VDR:RXRa (NR concentration 270 nM, RXRa partner concentration 90 nM). Put plainly: PBM binding z-score (relative to random genomic background probes); higher = stronger binding; sequences stand for … in GC…GCGATTGACAGCGTAGAATGAAGG
As for the experimental part: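 Protein-binding microarray (Agilent 4x180K custom design, double-stranded 60-nt probes: 5' GC cap, 34-nt variable region, 24-nt constant primer region; full probe sequence given). Purified or IVT nuclear receptor:RXRα heterodimers (3:1 NR:RXRα, mostly 270:90 nM) or homodimers were incubated for 1 h in PBS with 2% milk and no ligand, then detected with Alexa488 antibodies. Fluorescence from o1-orientation probes (~5 replicates averaged) was converted to z-scores against 500 random hg19 background probes. Variable regions are seed direct-repeat (DR0–DR5) sites, all their single-nucleotide variants and half-site ablations.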
Consider TCTAGCAGGCCAGAGGGTGACTCAAGAGGTACGG, for which the PBM binding z-score was -0.421.
CCTAGCAGGCCAATCTGGGTAACTCAAGGCTTGA: the PBM binding z-score is -0.773.
Then GTACCAAGGTGAATAGGTCGTTGTTGAGTAGGCG, with 0.825; and TCTATTAGTTGAAGGGCGACCGACGAGTCCGTTT, with 0.925.
The figure for TCCTGTAGATCAATAGAGGTTAAGAAAGTGCGCT is 1.67.
As to TAGCCTAGGTCATGGGCCAGGATACCACGCGAAC, the PBM binding z-score was 1.97.
Regarding CTCGAAAGGTCGTGCGCAGGTGAGTATACCAAAC, the PBM binding z-score was found to be 3.64.
In the case of GCAGCTAGGTCAGGTTGGTCAGCTAACGGGTACG, the PBM binding z-score was determined as 0.358.
Then ATCGAAAGGTCGAGAGGTGAGTATACAGAAAGGC, with 2.73; and GGAACGAGGGCATTCGAGTTGATAGGATGGCGAT, with 3.74; and ACTCGGAGGACAAAGGTCAGTGCTACGCCAGTGA, with 2.82.
GCTGCTAGGTCAACTGGTGGTCAGCTAAAGCTCG gave a PBM binding z-score of 1.64.
AGAAGGAGGTTATTAAGATCAGGGAATTGCGGTC displayed a PBM binding z-score of 1.89.
Then TCTCGGAGGACTCGAAGGTCAGAGCTTTCCAGAG, with 0.759; and TCTTGTAGATCAGCAGTTTAAGAAAGCTGGCCAA, with -0.0839.
Then ACAATTAGTTGAGACGAGGGCAACCGATAGGTTG, with 0.691.
Then CCAGACAGGTGAGAACGTAACTCAGCCTCGATTA, with -0.0392; and AGTCAAAGTGCAGGACGAGGTAACGTAAAGCACG, with -0.0485.
ACTTACGGGTCAATGAGGTTATAGCACGCGTATA registered a PBM binding z-score of 7.74.
GCATATAGGTAATACAAGGTGAAACTCCGATTGT came in with a PBM binding z-score of 0.732.
The figure for CCTTACGGGTCACTGACAGGTTATAACATTTGGA is 3.84; for CCTTACGGGTTAAGGTTATAGCACGGGTGGTACG it is 0.894; for CCGACTGGGGCAGAAAGGTAACCATACCATCCGG it is -0.526.
Then CGAACGAGGGTATGAGTTGATAGCAAATGCCGAT, with -0.175; and ACAGACAGGTGATAAAGGTAACTCAGGCTATCAT, with 0.455.
Then CGTCGAAGGTCATAGGAGGTCAGTGAAGACAGAT, with 6.76; and TCTTGTAGATCAATACAGGTTAAGAAAGTGCGCT, with 1.26; and GCATATAGGTAATACCAGGTGAAAGTCCGATTGT, with -0.00851.
ATAATGAGGTTACCAAAGATCAGGGAAACGCTTG yielded a PBM binding z-score of 1.81.
As to ATCTCTAGGTAAGCAAGTTCAGTGAATGCCGAAC, the PBM binding z-score was 3.03.
Then CGTGAAAGTTCAAGGTAACGTAACAGAAAGCAGC, with 3.81.
The sequence GGACCGAGGGCATTCGAGTTGATAGCATGGCGAT yielded a PBM binding z-score of 3.66.
The figure for ATATGTAGGTTATCGGGTCAGTCAGTTTGCGCAT is 4.27.
Then ATCTCTGGGTAAAGTTCAGTGAAAGATCGATAGA, with 1.64.
Then CCTGCTAGGTCAATGGTCAGCTATAGCAGCTCGC, with 0.921; and AGTCAAAGTTCAGGACGAGGTAACGCAAAGCACG, with 2.89; and CTTATTAGTTGACCATAAGGGCAACCGAAGCTCG, with 0.523.
Sequence GGAACGAGGGCATTCGAGTTGATACCATGGCGAT gave a PBM binding z-score of 3.67.
On to CCTATTAGTTCACCATAAGGGCAACCGAAGCTCG, for which the PBM binding z-score amounted to 2.6.
The figure for CAAACTGGGTCAAAGGTCAAAGTCGAGCCAACCA is 6.65.
